# Hit rate of the full screen: of about 300,000 compounds, about 2,300 (0.77%) were called active. The list comes from a sample in which actives are over-represented; it also holds similar structures and randomly drawn compounds. Unmarked numbers belong to inactive results.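 Rule for the calls: active = more than half of replicate wells show activity change below -50%, luminescence cut by over half; inconclusive = some wells, but at most half, below -50%; inactive = no replicate well below -50%.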
# Assay: HSF1 inhibitors in luciferase reporter cells, primary screen, cell-based, NIH3T3, luminescence (AID 2098);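 note: luciferase reports HSF-1 transcriptional activity via heat shock element; 0% = median of DMSO wells and -100% = zero luminescence signal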
# Conditions: NIH3T3-HGL HSE-luciferase, MG132-induced, luminescence 8 h; active compounds read low; screened at 7.5 µM (by protocol)
row,SMILES,"activity change, negative = inhibition"
1,Cc1cccc(N=C2NN=C(c3c[nH]c4ccccc34)CS2)c1,14.3%
2,c1ccc(C[C@H]2CNCCN2CCC23CC4CC(CC(C4)C2)C3)cc1,0.124%
3,O=C(NCC1(N2CCCCC2)CCCCC1)c1ccc(NS(=O)(=O)c2ccc(F)cc2)cc1,-3.19%
4,C=CCNc1ncnc2ccc(Br)cc12,-13.4%
5,CCOC(=O)c1c(C)[nH]c(C(=O)OCC(=O)c2ccc(OC)cc2OC)c1C,1.38%
6,O=S(=O)(NCc1ccccn1)c1ccc(Br)s1,-3.36%
7,COc1ccc(Cn2c(=O)sc3ccccc32)cc1OC,-4.6%
8,Cc1ccc(C)c(N2CCN(C(=O)CCCCCn3c(=S)[nH]c4ccc(N5CCOCC5)cc4c3=O)CC2)c1,-73.3% (active)
9,COc1ccc(-c2nnc(SCC(=O)Nc3cccnc3Cl)n2C)cc1,-3.85%
10,CC(=O)Nc1cccc(C(=O)OCC(=O)NCc2cc(C)c(O)c(C)c2)c1,9.36%
11,Cc1ccc(/C=C2\SC(=S)N(CCC(=O)Nc3ccc(O)cc3)C2=O)cc1,2.79%
12,COc1cccc(NC(=O)C2CCCN(c3ncnc4c3nc3n4CCCCC3)C2)c1 (stereo not drawn),-3.75%
13,COc1ccccc1C(=O)NC(CCSC)C(=O)NNC(=O)c1ccccc1C (stereo not drawn),-4.57%
14,Cc1ccc(S(=O)(=O)CCC(=O)OCC(=O)N(C)C2CCS(=O)(=O)C2)cc1 (stereo not drawn),-3.16%
15,CCOC(=O)C1=C(c2ccc(OC)cc2)C(=O)c2ccccc2C1=O,31.1%
16,NS(=O)(=O)c1ccc(CNC(=O)c2cnccn2)cc1,-54.3% (active)
17,CCC1(c2ccccc2)NC(=O)N(CC(=O)c2ccc3c(c2)OCO3)C1=O (stereo not drawn),1.78%
18,CC(=O)N/C(=C\c1ccccc1)C(=O)OC(C)C(=O)N(C)c1ccccc1 (stereo not drawn),1.34%
19,CC(CN1CCC(n2nccc2NC(=O)C2CCCC2)CC1)c1ccccc1 (stereo not drawn),-6.86%
20,CC1COc2ccccc2N1C(=O)c1cccnc1Cl (stereo not drawn),-2.12%
21,Cc1cc(/C=N/n2cnnc2)c(C)n1-c1ccc2ncccc2c1,-11.6%

row,SMILES,"activity change, negative = inhibition"
1,CC(C)(C)Oc1ccccc1Nc1nc(NCCO)nc(N2CCCC2)n1,-2.91%
2,Cc1ccsc1C(=O)OCC(=O)c1cc(C)n(CC2CCCO2)c1C (stereo not drawn),-88.5% (active)
3,O=C(Nc1ccc(F)c(Cl)c1)C1CCN(S(=O)(=O)c2cccnc2)CC1,-56.8% (active)
4,O=C(c1ccc(O)cc1)c1ccc(C(=O)O)c(C(=O)O)c1,-68% (active)
5,COc1ccc(NC(=O)c2cc(-c3ccc(C)o3)nc3ccccc23)cc1,8.98%
6,Cc1ccc(C(=O)CN2C(=O)NC3(CCc4ccccc43)C2=O)c(C)c1 (stereo not drawn),6.44%
7,CCc1ccccc1NC(=O)CSc1nnc(-c2ccncc2)o1,-75.8% (active)
8,Cc1ccc(OCC(=O)Oc2ccccc2[N+](=O)[O-])cc1,-1.37%
9,COc1ccc(S(=O)(=O)N2CCCCCC2)cc1C(=O)N(C)Cc1cccc(OC)c1OC,-1.36%
10,Cc1ccc(S(=O)(=O)N2CCOCC2)cc1C(=O)Nc1ccccc1N1CCCC1,3.38%
11,CCOc1ccc(S(=O)(=O)Nc2cccc(C(=O)NCC3(N4CCCCC4)CCCCC3)c2)cc1,-3.29%
12,O=C(c1cc(-c2ccco2)nc2ccccc12)N(Cc1nnc(-c2ccc(Cl)cc2)o1)C1CC1,8.92%
13,CCOc1ccc(C(=O)Nc2ccncc2)cc1,4.46%
14,O=S1(=O)CC/C(=N\Nc2ccc(F)cc2)c2ccsc21,-74.8% (active)
15,O=C(NCC(=O)N1CCCC(C(F)(F)F)C1)c1ccccc1F (stereo not drawn),-2.16%
16,Nc1ccc(C(=O)N2CCN(S(=O)(=O)c3ccc(Cl)cc3)CC2)cc1[N+](=O)[O-],3.46%
17,O=C(Cc1ccc(Cl)cc1)NC1CCS(=O)(=O)C1 (stereo not drawn),0.993%
18,CCN(C(=O)CSc1nnc(-c2ccncc2)o1)c1ccccc1,-5.45%
19,Cc1nn(C)c(Cl)c1CN1CCC(n2nccc2NC(=O)C2CCCC2)CC1,-53.5% (active)
20,C=CCn1c(C)cc(C(=O)CN2C(=O)c3ccccc3C2=O)c1C,8.2%
21,C=CCn1c(C)cc(C2=NNC(=NCC)SC2)c1C,-77.6% (active)

row,SMILES,"activity change, negative = inhibition"
1,COc1ccc(S(=O)(=O)NCC(c2ccco2)N2CCOCC2)cc1 (stereo not drawn),5.28%
2,Cc1ccc(C(=O)C(C)OC(=O)Cc2n[nH]c(=O)c3ccccc23)cc1C (stereo not drawn),-5.5%
3,CCn1cc(CN2CCC(C(=O)Nc3cccc(-c4cccc(Cl)c4)c3)CC2)cn1,13.5%
4,O=C(CCC1CCCCC1)Nc1cc(C(F)(F)F)ccc1N1CCOCC1,3.1%
5,Cc1ccc(-n2c(C)cc(C(=O)CN3C(=O)C(=O)N(C4CCCC4)C3=O)c2C)cc1,-6.89%
6,COc1ccccc1C(=O)OCC(=O)NCCNC(=O)COC(=O)c1ccccc1OC,-54.9% (active)
7,Cc1cc2ccccc2n1CCC(=O)O,-0.843%
8,CCOC(=O)N1CCN(C(=O)CSc2nc(=O)n3cccc(C)c3n2)CC1,-2.47%
9,CCCNC(=S)N1CCCC(c2nc3ccccc3[nH]2)C1 (stereo not drawn),-82% (active)
10,CCCN(CCc1ccccc1)C1CCc2c(O)cccc2C1 (stereo not drawn),7.71%
11,COC(=O)c1sc(NC(=O)c2ccc(OC)cc2OC)nc1C,-40.1%
12,CCOC(=O)c1ccc(NC(=S)N2CCCC2)cc1,19%
13,CCCCn1c(N)c(N(CCC(C)C)C(=O)CC2OC(=O)c3ccccc32)c(=O)[nH]c1=O (stereo not drawn),3.21%
14,COc1ccccc1NC(=O)C(C)OC(=O)c1ccc(-n2cnnn2)cc1 (stereo not drawn),-4.36%
15,COc1ccc(-c2ccc3nnc(SCC(=O)Nc4ccc(NC(C)=O)cc4)n3n2)cc1,-1.23%
16,O=C1[C@H]2[C@@H](c3ccc(Cl)cc3)N3C(=O)N(c4cccc(F)c4)C(=O)[C@@]3(Cc3ccccc3)[C@H]2C(=O)N1C1CCCCC1,8.08%
17,COC(=O)CCCC1=CC2=CC(=O)C(C)(OC(=O)c3cccs3)C(=O)C2=CN1c1cccc(C#N)c1 (stereo not drawn),0.873%
18,CCOC(=O)c1cc(NC(=O)c2cccnc2)ccn1,-72.9% (active)
19,COC(=O)CCNc1ccc2c(c1)OCCO2,-72.6% (active)
20,COc1ccc(CN2[C@@H](CC(=O)O)c3cc(F)ccc3S2(=O)=O)cc1,-5.27%
21,CCOc1ccc(OCc2ccc(C(=O)N(C)c3ccccc3)o2)cc1,9.19%

# Source: PubChem BioAssay AID2098 (Broad Institute, 2009)
